# Inconclusive results are not listed. Where a call stands in place of a potency, no number is given. Active and inactive are the calls of the source. Unless noted, calls follow the shape of the dose curve; as a rule, active = well fitted curve in the direction sought with a large enough effect; inconclusive = small, poorly fitted or top-dose-only effect, or another doubt; inactive = no such curve, though single readings can be large; an effect the other way counts as inactive or inconclusive.
# Legend:
# [1] = High-throughput drug toxicity screening in the BPDCN cell line Gen2.2 (AID 1224824; call rule not given here;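 also: cells exposed to compounds for 48 h before reading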); conditions: Gen2.2 BPDCN cells; at 45.8 µM (top of the series)
# Procedure, shortened: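 Gen2.2, 500 cells/well, phenol red-free RPMI/10% FBS/Pen-Strep; 48 h cpd, 37 °C/5% CO2; CTG lum, 15 min RT. Norm: DMSO = 100%, bortezomib 9.2 uM final = 0%.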
# [2] = High-throughput drug toxicity screening in the BPDCN cell line Cal-1 (AID 1224825; call rule not given here); conditions: Cal-1 BPDCN cell viability, qHTS; at 45.8 µM (top of the series)
# Procedure, shortened: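 Cal-1 cells, 500 per well in phenol-red-free RPMI with 10% FBS, exposed to compounds for 48 hours at 37C, 5% CO2. Viability read by CellTiter-Glo luminescence; percent activity normalized to DMSO (100%) and 9.2 uM bortezomib final (0%).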
# [3] = qHTS assay for measurement of the activity of small molecule inhibitors on Zika virus induced Caspase-3 activity in human iPSC derived neural progenitor cells (hNPCs) (AID 1224857); also: nearly all actives have a fitted effect of over 65% in size
# Procedure, shortened: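 In medium with heparin 2 ug/ml and cyclopamine 2 uM, hNPCs (350 cells/well) received compound for one hour and then Zika virus at 2 FFU/cell; caspase activity was measured by Caspase-Glo 3/7 luminescence 6 h post-infection.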
# [4] = qHTS assay for measurement of the activity of small molecule inhibitors on Zika virus induced Caspase-3 activity in human astrocytoma cells (AID 1224859)
# Procedure, shortened: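 A cell-based luminescent caspase-3/7 assay used SNB-19 cells infected with ZIKV (2 FFU/cell) for 6 h following 1 h compound pretreatment.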
# [5] = qHTS Screen of the MIPE 4.0 Collection Against Ewings Sarcoma (EW8) (AID 1259255); also: nearly all actives have a fitted effect of over 35% in size; also: potency is read from the fitted curve at half-maximal effect
# Procedure, shortened: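 Log-phase cells in RPMI with 5% FBS attached for 4 h, then received compounds as a titration for 48 h at 37C, 5% CO2. Viability was read by CellTiter-Glo luminescence and normalized to DMSO and no-cell wells.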
# [6] = qHTS assay to identify small molecule inhibitors of chordoma cells - UCH-1 (AID 1259355); also: nearly all actives have a fitted effect of over 55% in size
# Procedure, shortened: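 Cells (800/well) were seeded and left overnight at 37 C, 5% CO2, then treated with drugs at 15 concentrations plus a combination mix of auranofin, camptothecin, doxorubicin, rubitecan and topotecan. Viability after 48hr was read by CellTiter-Glo luminescence.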
# [7] = qHTS assay to identify small molecule inhibitors of chordoma cells - UCH-2 (AID 1259356)
# [8] = P-glycoprotein substrates identified in KB-3-1 adenocarcinoma cell line, qHTS therapeutic library screen (AID 1346986); also: nearly all actives have a fitted effect of over 60% in size
# Procedure, shortened: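 Compounds were tested in dose-response against KB-3-1 and KB-8-5-11 cells at 37 degree C for 72 h, and viability was measured by luminescence. AC50 values came from curve fitting with class-based activity calls.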
# [9] = P-glycoprotein substrates identified in KB-8-5-11 adenocarcinoma cell line, qHTS therapeutic library screen (AID 1346987); also: nearly all actives have a fitted effect of over 65% in size
# Procedure, shortened: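 KB-8-5-11: colchicine-selected sub-line of KB-3-1 over-expressing P-gp; assay medium lacked colchicine. 72 h drug exposure at 37 degree C, CellTiter-Glo.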
# [10] = Natriuretic polypeptide receptor (hNpr1) antagonism - Pilot counterscreen GloSensor control cell line (AID 1347045; calls by dose curve)
# Procedure, shortened: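 HEK293 cells carrying the GloSensor cGMP sensor (GIP/pGS-40F) were loaded with 2% GloSensor reagent for 2 h, exposed to compounds for 30 min, and then stimulated with 50 uM sodium nitroprusside for 20 min at room temperature.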
# [11] = biological target: Atrial natriuretic peptide receptor 1 (Homo sapiens) (UniProt P16066); assay: Natriuretic polypeptide receptor (hNpr1) antagonism - Pilot screen (AID 1347049; calls by dose curve;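 also: agonist-evoked cGMP luminescence read 20 min after hNppA addition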)
# Procedure, shortened: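 HEK293 cells expressing hNpr1 and GloSensor cGMP luciferase, 1500/well, loaded with 2% GloSensor reagent 2 h, compound 30 min at room temperature; luminescence read before and 20 min after 0.1 nM hNppA stimulation.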
# [12] = biological target: Atrial natriuretic peptide receptor 2 (Homo sapiens) (UniProt P20594); assay: Natriuretic polypeptide receptor (hNpr2) antagonism - Pilot subtype selectivity assay (AID 1347050; calls by dose curve)
# Procedure, shortened: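 HEK293 cells expressing hNpr2 and a GloSensor cGMP luciferase sensor, 1500/well, preloaded 2 h with 2% GloSensor reagent, compound 30 min, then 1 nM hNppC for 20 min. Antagonism from luminescence after versus baseline pre-read; LOPAC in 1:5 titrations.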
# [13] = NS1 protein of Zika virus - qHTS assay to identify small molecule inhibitors in human HEK 293 cells (AID 1347053); also: nearly all actives have a fitted effect of over 55% in size
# Procedure, shortened: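 Following 20 h seeding, HEK 293 cells took compound, then 1 h later ZIKV MR766 (MOI = 0.5). Incubation ran 24 h at 37 C before TR-FRET detection of NS1; a drop in signal indicates inhibition.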
# [14] = Immunotoxin (HA22) sensitization/mitigation study. Vehicle arm (PBS) (AID 1159510; call rule not given here; also: potency is read from the fitted curve at half-maximal effect)
# [15] = Immunotoxin (SS1P) sensitization/mitigation study. Vehicle arm (DMEM) (AID 1159513; call rule not given here; also: potency is read from the fitted curve at half-maximal effect)
# [16] = Identifying Small Molecule Inhibitors of Pancreatic Cancer Stem Cells (A2780, Spheroid) (AID 1259357); conditions: Potency: A2780 spheroid viability;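 also: spheroids pre-formed over 14 days in stem cell medium on hydrogel; potency is read from the fitted curve at half-maximal effect; compound exposure lasted 48 h before the ATP luminescence read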
# Procedure, shortened: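 Pre-formed 14-day tumor spheroids or adherent cells dosed and incubated 48 h, 37C, 5% CO2. Viability assessed by CellTiter-Glo.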
# [17] = Identifying Small Molecule Inhibitors of Pancreatic Cancer Stem Cells (A278, Adherent) (AID 1259361); also: nearly all actives have a fitted effect of over 35% in size
# Procedure, shortened: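 Spheroids grown 14 days in stem cell media on hydrogel-coated nonadherent plates; 2D lines seeded directly. Compounds added after 4 h attachment, 48 h at 37C, 5% CO2; CellTiter-Glo luminescence normalized to DMSO (no inhibition) and no-cell wells (full inhibition).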
# [18] = Identifying Small Molecule Inhibitors of Pancreatic Cancer Stem Cells (Panc1, Adherent) (AID 1259362); conditions: Potency: viability; also: potency is read from the fitted curve at half-maximal effect
# Procedure, shortened: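 Luminescent ATP readout (CellTiter-Glo) quantifies surviving cells after a 48 h drug incubation. Normalization uses DMSO wells as no inhibition and media-only wells as full inhibition; bortezomib served as positive control.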
# [19] = Identifying Small Molecule Inhibitors of Pancreatic Cancer Stem Cells (Panc1, Spheroid) (AID 1259359);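 also: compound exposure lasted 48 h before reading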
# Procedure, shortened: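 Spheroids grown 14 days in stem cell media on nonadherent hydrogel before screening; cells attached 4 h, then compound exposure 48 h at 37C, 5% CO2. CellTiter-Glo luminescence normalized to DMSO (no inhibition) and no-cell wells (full inhibition).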
# Sequence of Atrial natriuretic peptide receptor 2 (Homo sapiens) (P20594 whole entry, looked up): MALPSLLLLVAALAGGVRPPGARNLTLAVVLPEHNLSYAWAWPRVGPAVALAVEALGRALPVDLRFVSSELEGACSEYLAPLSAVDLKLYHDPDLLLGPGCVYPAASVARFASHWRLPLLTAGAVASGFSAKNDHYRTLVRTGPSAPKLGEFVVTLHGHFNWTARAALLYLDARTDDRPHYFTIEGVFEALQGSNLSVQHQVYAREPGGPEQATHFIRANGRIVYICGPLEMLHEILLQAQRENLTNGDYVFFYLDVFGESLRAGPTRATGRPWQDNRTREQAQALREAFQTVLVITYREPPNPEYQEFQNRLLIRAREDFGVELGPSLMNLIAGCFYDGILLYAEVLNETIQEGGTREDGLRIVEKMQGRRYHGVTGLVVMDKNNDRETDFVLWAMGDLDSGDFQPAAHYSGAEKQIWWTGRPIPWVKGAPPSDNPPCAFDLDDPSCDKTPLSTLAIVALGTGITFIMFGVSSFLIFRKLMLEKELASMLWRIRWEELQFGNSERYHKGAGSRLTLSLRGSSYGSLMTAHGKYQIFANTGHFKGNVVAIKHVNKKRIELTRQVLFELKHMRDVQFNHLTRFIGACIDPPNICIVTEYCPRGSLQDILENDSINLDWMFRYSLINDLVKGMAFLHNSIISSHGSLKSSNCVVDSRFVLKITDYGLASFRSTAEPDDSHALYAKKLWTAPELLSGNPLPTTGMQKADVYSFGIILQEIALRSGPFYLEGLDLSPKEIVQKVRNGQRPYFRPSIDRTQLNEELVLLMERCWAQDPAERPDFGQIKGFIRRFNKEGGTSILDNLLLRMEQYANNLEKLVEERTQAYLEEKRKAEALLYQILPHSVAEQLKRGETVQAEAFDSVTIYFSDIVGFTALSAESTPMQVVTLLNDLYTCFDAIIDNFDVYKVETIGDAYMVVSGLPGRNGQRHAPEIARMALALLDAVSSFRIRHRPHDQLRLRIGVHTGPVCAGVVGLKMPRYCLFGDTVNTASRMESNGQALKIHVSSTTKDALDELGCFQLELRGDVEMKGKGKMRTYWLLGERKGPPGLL
# Sequence of Atrial natriuretic peptide receptor 1 (Homo sapiens) (P16066 whole entry, looked up): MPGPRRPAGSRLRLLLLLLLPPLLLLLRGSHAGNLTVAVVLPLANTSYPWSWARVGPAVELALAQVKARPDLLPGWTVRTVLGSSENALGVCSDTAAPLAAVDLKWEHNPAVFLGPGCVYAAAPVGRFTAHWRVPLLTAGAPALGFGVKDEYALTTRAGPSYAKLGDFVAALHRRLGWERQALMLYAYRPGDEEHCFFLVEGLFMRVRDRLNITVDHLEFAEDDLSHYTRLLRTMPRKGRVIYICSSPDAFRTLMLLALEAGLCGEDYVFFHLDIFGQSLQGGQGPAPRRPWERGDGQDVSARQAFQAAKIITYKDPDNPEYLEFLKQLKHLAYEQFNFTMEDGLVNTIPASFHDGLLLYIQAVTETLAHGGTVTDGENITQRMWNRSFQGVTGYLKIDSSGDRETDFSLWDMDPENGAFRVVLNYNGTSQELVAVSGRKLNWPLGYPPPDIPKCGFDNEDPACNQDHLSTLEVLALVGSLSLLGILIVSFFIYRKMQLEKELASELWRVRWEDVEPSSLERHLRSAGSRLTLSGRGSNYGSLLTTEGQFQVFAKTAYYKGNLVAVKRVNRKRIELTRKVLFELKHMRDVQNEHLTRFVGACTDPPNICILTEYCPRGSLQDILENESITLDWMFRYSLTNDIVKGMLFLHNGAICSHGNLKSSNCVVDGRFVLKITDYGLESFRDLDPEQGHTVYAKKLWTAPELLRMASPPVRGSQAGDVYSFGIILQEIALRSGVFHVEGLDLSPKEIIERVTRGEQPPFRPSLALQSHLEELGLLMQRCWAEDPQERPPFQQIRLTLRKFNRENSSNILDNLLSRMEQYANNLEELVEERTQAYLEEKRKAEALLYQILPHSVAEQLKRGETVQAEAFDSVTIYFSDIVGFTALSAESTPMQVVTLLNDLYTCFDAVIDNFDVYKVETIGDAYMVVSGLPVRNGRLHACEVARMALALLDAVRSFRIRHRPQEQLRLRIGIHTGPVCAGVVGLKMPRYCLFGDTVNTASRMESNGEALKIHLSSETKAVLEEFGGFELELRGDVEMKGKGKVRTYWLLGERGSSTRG
Structure (SMILES),"cell viability, % of control (lower = more cytotoxic) [1]",viability (% of control) [2],Potency [3],outcome [4],Potency [5],Potency [6],Potency [7],Potency [8],Potency [9],Potency [10],Potency [11],Potency [12],Potency [13],Potency [14],Potency [15],Potency [16],IC50 (viability decrease) [17],Potency [18],outcome [19]
CCCC(C)(COC(N)=O)COC(=O)NC(C)C (centres undefined),386%,110%,inactive,inactive,inactive,inactive,inactive,inactive,inactive,inactive,inactive,inactive,inactive,,,,,,
C#CCN(C)[C@H](C)Cc1ccccc1,160%,105%,inactive,inactive,inactive,inactive,inactive,,inactive,,,,inactive,,,,,,
CNCC(O)c1ccc(O)cc1 (centres undefined),145%,114%,inactive,inactive,inactive,inactive,inactive,inactive,inactive,inactive,inactive,inactive,inactive,,,,,,
C[C@@H]1[C@@H](C(=O)C[C@H]2O[C@@H]3O[C@]4(C)CC[C@@H]5[C@H](C)CC[C@@H]([C@H]2C)[C@@]35OO4)O[C@@H]2O[C@]3(C)CC[C@H]4[C@H](C)CC[C@@H]1[C@@]24OO3,9%,7.82%,inactive,inactive,0.743 µM (active),,,,,,,,inactive,0.0264 µM (active),0.209 µM (active),,,,
C[C@@H]1[C@@H](CC(C[C@H]2O[C@@H]3O[C@]4(C)CC[C@@H]5[C@H](C)CC[C@@H]([C@H]2C)[C@@]35OO4)C[S+](=O)([O-])c2ccc(COC(=O)N(C)C)cc2)O[C@@H]2O[C@]3(C)CC[C@H]4[C@H](C)CC[C@@H]1[C@@]24OO3 (some centres undefined),15.5%,13.4%,inactive,inactive,0.264 µM (active),,,,,,,,,0.0332 µM (active),0.418 µM (active),0.059 µM (active),0.0418 µM (active),0.0372 µM (active),
Cc1cc(SCc2sc(-c3ccc(C(F)(F)F)c(F)c3)nc2C)ccc1OCC(=O)O,144%,109%,,,,,,inactive,inactive,,,,inactive,,,,inactive,,inactive
CN(C)[C@@H]1C(=O)C(C(N)=O)=C(O)[C@@]2(O)C(=O)C3=C(O)c4c(O)cccc4[C@@](C)(O)[C@H]3C[C@@H]12,333%,83.2%,inactive,inactive,11.8 µM (active),inactive,inactive,,inactive,,,,inactive,,,,,,

# From PubChem BioAssay (NCATS)
